The campaign covered roughly 52,000 compounds. About 4,300 (8.3%) were called active. Many of the other results were omitted from the sample, so actives are more common in it than they were. A number with no mark means an inactive call. Rule as the data show it: active = survival mostly below about 52% (no sharp cut-off); inactive = mostly above about 56%.
The compounds below were run on DeltatarO mutant (assay: growth inhibition of S. aureus wild type versus tarO mutant, primary screen, teichoic acid synthesis inhibitors, RN4220, OD600 (AID 463173)). Conditions: OD600, 18 h, active compounds read low, screened at 18.75 µg/mL (by protocol).

Going from `Cc1ccc(Cl)cc1N1CCN(C(=O)C2CCCN(S(=O)(=O)c3ccc(Br)s3)C2)CC1` (configuration not stated) to `COc1ccc(C)cc1NC(=O)c1ccc2c(c1)CCN2S(=O)(=O)c1ccc(Cl)cc1`, the survival falls from 113% to 79%.

Compared with `COc1ccccc1N(CC(=O)NC1CCCCC1)C(=O)c1csnn1`, `Cc1ccccc1OCC(=O)Nc1sc2c(c1C(=O)OC(C)C)CCCC2` is lower in survival: 96% for the first, 77% for the second.

Going from `O=C(NCc1cccc(F)c1)c1ccc(CS(=O)c2ccccc2Cl)o1` (configuration not stated) to `COc1cccc(CNC(=O)c2nn(C)c3c2CS(=O)(=O)c2ccccc2-3)c1`, the survival rises from 68% to 74%.

Compared with `COc1ccc(NC(=O)c2c(NC(=O)COc3ccccc3)sc3c2CCC(C)C3)cc1` (configuration not stated), `CC1CCc2c(sc(NC(=O)CCCOc3ccccc3)c2C(N)=O)C1` (configuration not stated) is lower in survival: 120% for the first, 78% for the second.

First: Cc1ccc(OCCCC(=O)Nc2sc3c(c2C(N)=O)CCCC3)cc1
Second: CCOc1ccc(/C=C/C(=O)Nc2sc3c(c2C(=O)OC)CCCC3)cc1
The survival of the first is lower: 53% for the first, 110% for the second.

Going from `CCOc1ccc(/C=C/C(=O)Nc2sc3c(c2C(=O)OC)CCC3)cc1` to `CCOC(=O)c1c(NC(=O)/C=C/c2ccc(OCC)cc2)sc2c1CCC2`, the survival rises from 75% to 145%.

Going from `COC(=O)c1c(NC(=O)COc2ccc(Cl)cc2C)sc2c1CCCCC2` to `CCOC(=O)c1c(NC(=O)/C=C/c2ccccc2)sc2c1CCCC2`, the survival rises from 68% to 75%.

Compared with `CCS(=O)(=O)Nc1ccc2[nH]c(=O)[nH]c2c1`, `CCc1ccc(NC(=O)CNC(=O)Cn2c(C)cc3ccccc3c2=O)cc1` is higher in survival: 88% for the first, 114% for the second.

First: CCN(C(=O)C1CCN(S(=O)(=O)c2c(C)noc2/C=C/c2ccc(C)cc2)CC1)c1cccc(C)c1
Second: CCN(CCCNC(=O)CN1N=C(c2ccc(OC)cc2)CCC1=O)c1cccc(C)c1
The survival of the first is lower: 84% for the first, 123% for the second.

Going from `CCOc1ccc(CCNC(=O)C2CC(=O)N(CCc3ccc(OC)c(OC)c3)C2)cc1OCC` (configuration not stated) to `COc1ccc(-c2noc(-c3ccc(N4CCN(C)CC4)c([N+](=O)[O-])c3)n2)cc1OC`, the survival falls from 91% to 50%.

Compared with `COc1ccc(OC)c(C2CC(=O)c3c([nH]c(C(=O)OC4CCC(C)CC4)c3C)C2)c1` (configuration not stated), `CCOc1ccc(NC(=O)c2ccc3c(=O)n4c(nc3c2)CCCCC4)cc1` is higher in survival: 81% for the first, 139% for the second.

First: COc1ccc(-c2noc(-c3ccc(N4CCN(c5ccc(OC)cc5)CC4)c([N+](=O)[O-])c3)n2)cc1
Second: COc1ccc(-c2noc(-c3ccc(N4CCCC4)c([N+](=O)[O-])c3)n2)cc1
The survival of the first is lower: 47% for the first, 108% for the second.

First: COc1ccc(-c2noc(-c3ccc(N4CCOCC4)c([N+](=O)[O-])c3)n2)cc1
Second: COc1cccc(C(=O)CN2C3=NCCN3c3ccccc32)c1
The survival of the first is lower: 46% for the first, 106% for the second.

Compared with `CC1=C(C(=O)Nc2ccccc2C)C(c2cccnc2)n2nc(SCc3ccccc3F)nc2N1` (configuration not stated), `CC(C)OCCCN1C(=O)c2[nH]nc(-c3ccccc3O)c2C1c1cccc(OCc2ccccc2)c1` (configuration not stated) is lower in survival: 60% for the first, 49% for the second.

First: Cc1nc2nncn2c(N2CCN(c3ccccc3)CC2)c1C
Second: CCN(CCCNC(=O)CN1N=C(c2ccccc2)CCC1=O)c1cccc(C)c1
The survival of the first is lower: 83% for the first, 124% for the second.

First: CC(=O)c1ccc(NC(=O)CSc2cn(CC(=O)N3CCCCC3)c3ccccc23)cc1
Second: CCCCN(CCCNC(=O)CN1N=C(c2ccc(C)cc2)CCC1=O)c1ccccc1
The survival of the first is lower: 63% for the first, 92% for the second.

First: COCC(=O)Nc1nc(-c2ccccc2)cs1
Second: C=CCNc1nc(-c2ccccc2)cs1
The survival of the first is higher: 112% for the first, 97% for the second.

Compared with `CC1=C(C(=O)Nc2cccc(F)c2)C2(CCCCCC2)OC1=O`, `CCOC(=O)c1c(NC(=O)/C=C/c2ccc(C(C)C)cc2)sc2c1CCC2` is lower in survival: 70% for the first, 56% for the second.

Compared with `Cc1ccc(C2=NN(CC(=O)NCCCN(CC(C)C)CC(C)C)C(=O)CC2)cc1`, `Cc1ccc(C2=NN(CC(=O)NCCN(CC(C)C)CC(C)C)C(=O)CC2)cc1` is higher in survival: 83% for the first, 131% for the second.

Compared with `CCCCN(CCCNC(=O)CN1N=C(c2ccccc2)CCC1=O)c1ccccc1`, `CC(C)OCCCN1C(=O)c2[nH]nc(-c3ccccc3O)c2C1c1ccccc1F` (configuration not stated) is lower in survival: 88% for the first, 46% for the second.

First: O=C(NCCc1ccc(Cl)cc1)C(=O)NCC(c1cccs1)S(=O)(=O)c1ccccc1 (configuration not stated)
Second: COCCCN1C(=O)c2[nH]nc(-c3ccccc3O)c2C1c1ccc(OC)cc1 (configuration not stated)
The survival of the first is higher: 77% for the first, 53% for the second.

`CCCCN1C(=O)c2[nH]nc(-c3ccccc3O)c2C1c1ccc(C(C)(C)C)cc1` (configuration not stated) was tested, and the survival was 88%.

For `COC(=O)c1c(NC(=O)CCCOc2ccc(C)cc2)sc2c1CCCC2`, the survival was 8% (active).
`COC(=O)c1c(NC(=O)CCCOc2ccccc2C)sc2c1CCC2` was tested, and the survival was 4% (active).
With `COC(=O)c1c(NC(=O)CCCOc2ccccc2)sc2c1CCC(C)C2` (configuration not stated) the survival was 2% (active).
In the case of `COc1ccc(-c2noc(-c3ccc(N4CCN(C)CC4)c([N+](=O)[O-])c3)n2)cc1`, the survival is reported as 42% (active).
`COc1ccc(-c2noc(-c3ccc(N4CCCCC4)c([N+](=O)[O-])c3)n2)cc1` was tested, and the survival was 37% (active).
`Cc1nc(C)c(-c2csc(NCc3ccccc3)n2)s1` was tested, and the survival was 65% (active).
In the case of `Cc1ccc(C2=NN(CC(=O)NCCC(C)C)C(=O)CC2)cc1`, the survival is reported as 37% (active).
With `CCN(CCCNC(=O)CN1N=C(c2ccccc2)CCC1=O)c1ccccc1` the survival was -5% (active).
With `CCN(CCCNC(=O)CN1N=C(c2ccc(C)cc2)CCC1=O)c1ccccc1` the survival was 0% (active).
For `CCOC(=O)c1c(NC(=O)/C=C/c2ccc(C)cc2)sc2c1CCCC2`, the survival was 22% (active).
For `CCOC(=O)c1c(NC(=O)/C=C/c2ccc(OCC)cc2)sc2c1CCCC2`, the survival was 36% (active).
`CCCCN1C(=O)c2[nH]nc(-c3ccccc3O)c2C1c1ccc(OCc2ccccc2)cc1` (configuration not stated) was tested, and the survival was 43% (active).
`CC(C)OCCCN1C(=O)c2[nH]nc(-c3ccccc3O)c2C1c1ccc(OCc2ccccc2)cc1` (configuration not stated) was tested, and the survival was 28% (active).
`COCCCN1C(=O)c2[nH]nc(-c3ccccc3O)c2C1c1ccc(OCc2ccccc2)cc1` (configuration not stated) was tested, and the survival was 8% (active).
